Screening data deposited in PubChem BioAssay by National Center for Advancing Translational Sciences (NCATS).
HT1080 IDH1KD tx: kills HT-1080 cells with IDH1 knockdown | Potency, µM (top dose mostly 46.1 µM), for the others: at the top dose activity, negative = toxicity, hits mostly cytotoxic | hit rate 2% among 360,000 | HT-1080 IDH1 knockdown viability, ATP luminescence, 48 h;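 note: potency is the fitted concentration of half-maximal effect; 0% = DMSO wells and -100% = cell-free medium wells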
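CellTiter-Glo luminescence after 48 h compound exposure at 37 degrees C of IDH1-knockdown HT-1080 cells in 5% FBS RPMI. %Activity scaled between DMSO wells and cell-free media wells, with curves fitted and assigned curve classes.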
IL-1B inflam inh: inflammasome signaling inhibition, IL-1 beta readout; hit rate 4.7% among 360,000; THP-1 LPS/ATP IL-1B secretion, AlphaLISA, 16 h; hits give low values; activity change, % at 57.5 µM; in the data active = activity change below about -50%; inconclusive = mostly about -30% to -49%
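THP-1 cells pretreated 1 hr with compounds (up to 57.5 uM final), then stimulated with LPS (250 ng/mL final) plus ATP (1.25 mM final); secreted IL-1B measured by AlphaLISA after 16 hr, decreased signal indicating inhibition.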
HT1080NT lethal: kills 2HG-producing HT-1080-NT fibrosarcoma cells. HT-1080-NT fibrosarcoma viability, CellTiter-Glo ATP luminescence, 48 h. Potency, µM (titrated, usually from 46.1 µM), for the others: at the highest dose activity, negative = less viability, most hits filed as cytotoxic. hit rate 1.6% among 360,000;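 note: NT is the 2HG producing partner of a matched IDH1 knockdown line; potency is the fitted concentration of half-maximal effect; 0% = DMSO-treated cells and -100% = media-only wells without cells; nearly all actives have a fitted effect of over 55% in size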
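Luminescent CellTiter-Glo readout after 48 hours of compound exposure at 37 degrees C defined viability of HT-1080-NT cells. Activity was normalized to DMSO wells and cell-free media wells; concentration-response curves were fitted and assigned curve classes.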
DT40 TDP1 CPT: DT40-hTDP1 cell growth loss with CPT. hit rate 12% among 420,000. chicken DT40 Tdp1-/-;hTDP1 cells + 20 nM CPT, ATP luminescence, 48 h. Potency, µM (series often up to 46.2 µM), inactives show top-dose activity change, negative = growth inhibition, usual class: inhibitors; note: potency is the fitted concentration of half-maximal effect; nearly all actives have a fitted effect of over 55% in size
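Chicken DT40 Tdp1-/- cells complemented with human TDP1, 400 cells/well, exposed to compounds plus 20 nM camptothecin for at least 48 h at 37 C; viability read as ATP content by CellTiter-Glo luminescence.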
DT40 TDP1 no CPT: qHTS for Inhibitors of human tyrosyl-DNA phosphodiesterase 1 (TDP1): qHTS in cells in absence of CPT; DT40 Tdp1-/- hTDP1 cells, no CPT, ATP luminescence, 48 h; Potency, µM (series often up to 46.2 µM), inactives show at the top dose activity change, negative = growth inhibition, most hits filed as inhibitors; hit rate 15% among 420,000; AID 686978, 2013; note: potency is the fitted concentration of half-maximal effect; nearly all actives have a fitted effect of over 55% in size
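No-CPT arm: Tdp1-/-;hTDP1 DT40 cells (400/well) plus compounds, incubated ≥48 hr at 37 °C. Readout CellTiter-Glo luminescence.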
An asterisk follows results filed as active; i = inactive; ? = inconclusive; nt = not tested or not shown; [ ] = dose if it differs, or a comment. Sampled rows, rich in hits. Any-hit rate of the full collection: about 19%. Unless noted, calls come from the whole dose curve; as a rule, active = well fitted curve in the direction sought with a large enough effect; inconclusive = small, poorly fitted or top-dose-only effect, or another doubt; inactive = no such curve, though single readings can be large; an effect the other way counts as inactive or inconclusive. Unless noted, % is set by controls: 0 for no effect and ±100 for the full control effect.

SMILES | HT1080 IDH1KD tx | IL-1B inflam inh | HT1080NT lethal | DT40 TDP1 CPT | DT40 TDP1 no CPT
O=C(NCCCN1CCN(CCCNC(=O)c2cccc([N+](=O)[O-])c2)CC1)c1cccc([N+](=O)[O-])c1 | 5% | -6 | 7% | 2% | ?
Cc1ccc(NC(=O)CN2CCc3ccccc3C2)cc1S(=O)(=O)N(C)C | 2% | 18 | 11% | ? | 23µM*
C/C(=N\NC(=S)Nc1ccc(C(C)C)cc1)c1ccc2c(c1)OCO2 | -27% | -17 | -23% | ? | 23µM*
Cc1ccc(C)c(CN2CCCN(C(=O)Cn3ncc4c3-c3ccccc3OC4)C2)c1 | -13% | -12 | -25% | 13µM* | 16µM*
CC(C)n1c(N2CCN(C(=O)N3CCCCC3)CC2)nc2ccccc21 | 4% | 13 | 8% | 13µM* | ?
Cc1cc2cc(C)c3nnc(SCC(=O)NCc4ccco4)n3c2cc1C | 2%[9.24 µM] | -66* | -23% | ? | ?
COC(=O)[C@@H]1CCCN1C(=O)CCc1nnc(CCC2CCCCC2)o1 | 18% | 8 | 2% | -21% | -26%
COc1ccc(S(=O)(=O)Nc2ccc3c(c2)C(=O)N([C@H](C)CO)C[C@H](C)[C@@H](CN(C)S(=O)(=O)c2cccs2)O3)cc1 | 7% | -9 | 5% | ? | ?
COc1ccc(NC(=O)Cc2cccc3ccccc23)cc1 | 3% | -1 | 4% | -9% | -33%
COc1cc(-c2nnc3sc(Cc4ccc(Cl)cc4)nn23)cc(OC)c1OC | nt | -9 | nt | 12µM* | 9.2µM*
COc1ccc(C[C@H]2CN3C(=NC[C@@H]3Cc3ccc(O)cc3)N2C[C@H](C)NC(=O)CCC2CCCCC2)cc1 | -24% | 0 | -12% | 8.2µM* | 16µM*
O=C(Nc1ccccc1)c1cc(C2CCCCN2C(=O)CCc2ccccc2)on1 (stereo unspecified) | -3% | 9 | -1% | ? | -26%
CCOC(=O)c1cc2c(=O)n3ccccc3nc2n(C(C)C)c1=NC(=O)C(C)(C)Oc1ccc(Cl)cc1 | nt | nt | nt | 0% | -15%
CC(=O)c1ccc(N2CCN(C(=O)/C=C/c3ccc(S(=O)(=O)N4CCOCC4)cc3)CC2)cc1 | -6% | 13 | -12% | 18µM* | 15µM*
CC1CC(C)CN(C(=O)C2CCCN(c3ncnc4c3nc3n4CCCCC3)C2)C1 (stereo unspecified) | -6% | -8 | -13% | 23µM* | 15µM*
COc1ccccc1-c1noc(-c2cc(OC)c(OC)c(OC)c2)n1 | -8% | -22 | -16% | ? | 23µM*
C#CCOCCOCCOCCNc1nc(N2CCN(C(=O)[C@H](CCCCN)n3cc(CCCC)nn3)CC2)nc(N2CCN(C(=O)[C@H](CCCCN)n3cc(CCCC)nn3)CC2)n1 | 0% | 0 | 3% | 1% | -10%
Cc1ccccc1C(=O)c1cccn1CC(=O)NCCN1CCN(c2cccc(C)c2C)CC1 | 21µM* | ? | 23µM* | 16µM* | 8.2µM*
COc1ccccc1NC(=O)Cn1c(CCC(=O)O)ccc1-c1ccc(C)cc1 | 9% | 14 | 10% | 0% | -26%
COc1cc(CCNC2=CC(=O)c3ncccc3C2=O)ccc1O | 15µM* | -71* | ? | 4.6µM* | 5.8µM*
COc1ccc(N/C(N)=N/c2nc(C)cc(C)n2)cc1 | 2% | 82 | 3% | -21% | ?
CC1(c2ccc(Cl)cc2)NC(=O)N(CC(=O)NCc2ccc(F)cc2)C1=O (stereo unspecified) | -11% | -14 | -12% | 7% | -15%
Cn1c(=O)n(-c2ccc(C(C)(C)C#N)cc2)c2c3cc(-c4cnc5ccccc5c4)ccc3ncc21 | nt | nt | nt | 0.25µM* | 0.05µM*
Cc1ccc(C(=O)Nc2ccc(NC(=O)c3cccs3)cc2)cc1[N+](=O)[O-] | 7% | -24 | 26% | ? | -16%
Cc1cccc(CNC(=O)c2ccc3nc(Cc4ccccc4F)oc3c2)n1 | 3% | -12 | 3% | -5% | ?
SMILES | HT1080 IDH1KD tx | IL-1B inflam inh | HT1080NT lethal | DT40 TDP1 CPT | DT40 TDP1 no CPT
CCc1ccccc1NC(=O)CCCn1c(=O)c2cccn2c2ccccc21 | nt | nt | nt | ? | 16µM*
O=C(CCc1ccccc1)NC1(Cc2ccccc2)CCN(CCCc2ccccc2)C1=O (stereo unspecified) | ? | -15 | ? | 16µM* | 8.2µM*
O=[N+]([O-])c1cccc2c(N3CCCC3)ccnc12 | ? | -64* | -27% | 8.2µM* | 8.2µM*
COc1cccc(CC(NC(C)=O)C(=O)NC2CCN(C(=O)c3ccc(Cl)cc3)CC2)c1 (stereo unspecified) | 11% | -5 | 25% | -22% | 5.8µM*
Cc1cccc(N(C(=O)c2ccco2)C(C(=O)NC2CCCC2)c2cccnc2)c1C (stereo unspecified) | 6% | -10 | 10% | -10% | -26%
COc1ccc(C)cc1NC(=O)NCc1cccn1Cc1ccccc1 | nt | nt | nt | -19% | ?
CC1(C)[C@@H](OC(=O)CCC(=O)O)CC[C@]2(C)[C@H]3C(=O)C=C4[C@@H]5C[C@@](C)(C(=O)O)CC[C@]5(C)CC[C@@]4(C)[C@]3(C)CC[C@@H]12 | nt | nt | nt | -12%[21.1 µM] | 1%[21.1 µM]
O=C(CCNS(=O)(=O)c1ccc(OC(F)(F)F)cc1)N1CCN(C/C=C/c2ccccc2)CC1 | -11% | 0 | -2% | ? | ?
CCN(CC)CCN1C(=O)C(=O)/C(=C(/O)c2ccc(S(=O)(=O)N3CCOCC3)cc2)C1c1ccc(C(C)(C)C)cc1 (stereo unspecified) | 8% | -11 | 16% | 3% | -4%
CCOc1ccccc1CNCc1c(C(=O)O)n(Cc2ccc(F)cc2)c2cc(C)ccc12 | nt | nt | nt | 13µM* | 5.8µM*
CC(=O)c1ccc(NC(=O)C2CCCN(S(=O)(=O)c3c(C)[nH]c(=O)[nH]c3=O)C2)cc1 (stereo unspecified) | 0% | -2 | 19% | 7% | 10%
COc1ccc2c(c1)CCC1=C2NC(=S)NC1c1ccc(N(C)C)cc1 (stereo unspecified) | -24% | -17 | 1% | ? | 16µM*
O=C(CNC(=O)c1ccco1)N/N=C/c1cc(Br)ccc1O | 26µM* | 124 | ? | 2.9µM* | 5.8µM*
CCOC(=O)c1c(-c2ccc(OC)cc2)csc1NC(=O)CSc1ccccc1 | -4% | -12 | 1% | ? | ?
Cc1ccc(N=C2C(=O)Nc3ccccc32)cc1 | 1% | 17 | -1% | -5% | 4%
C[N+]1(CC2COC(c3ccccc3)(C3CCCCC3)O2)CCCCC1 (stereo unspecified) | nt | nt | nt | -94% | 6µM*
CC1CCN(CCOCCSc2ccc(Cl)cc2)CC1 | -29% | -12 | ? | ? | 18µM*
C=CCNC(=S)N/N=C/c1ccc(C(F)(F)F)cc1 | -12% | -56* | ? | ? | ?
COc1ccc(Nc2ncnc3onc(-c4ccc(Cl)cc4)c23)cc1Cl | nt | nt | nt | 18µM* | 16µM*
